The sample as a whole holds a higher share of hits than the screen did.
RE007 growth inh: less growth of the S. pombe RE007 Vpr strain | S. pombe RE007 Vpr strain, BacTiter-Glo ATP luminescence, 24 h | Potency, µM (top dose mostly 92.2 µM), actives largely listed as inhibitors | 360,000 compounds, 0.21% hits; active = well fitted falling curve with a large enough effect; inconclusive = small, poorly fitted or top-dose-only effect; inactive = no such curve, though single readings can be large or run the other way; also: nearly all actives have a fitted effect of over 50% in size
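Fission yeast RE007 carrying one integrated HIV-1 vpr copy, seeded at OD 0.01 in PMG+AL medium with 23 nL pinned compound. Grown 24 h at 30 degrees; viability read by BacTiter-Glo luminescence after 5 min.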
CHX counter: counter-screen hit for Shiga toxin inhibitors, cycloheximide. cell reporter, cycloheximide protein synthesis inhibition counterscreen. max response, %. 300,000 compounds, 12% hits; in the data active = max response mostly above about 13%, no sharp cut-off; inactive = mostly below about 14%; also: read at 38.3 µM for the half of the compounds with a filed dose
TbPYK inhibitor: inhibitors of Trypanosoma brucei pyruvate kinase. Q57TT1. Potency, µM (top dose mostly 76.8 µM), actives largely listed as inhibitors. 410,000 compounds, 0.12% hits. AID 624173. TbPYK enzyme, Kinase-Glo Plus ATP luminescence, 45 min; also: nearly all actives have a fitted effect of over 50% in size
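TbPYK + substrate in 50 mM TEA pH 7.2, 100 mM KCl, 10 mM MgCl2, 0.05% BSA, 0.01% Tween-20; cpd pinned; ADP 130 uM final; 45 min RT; Kinase-Glo Plus 10 min; luminescence endpoint.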
Shiga inhibitor: inhibitors of Shiga toxin in Vero cells; AID 2315; Vero cells, Shiga toxin protein synthesis inhibition reporter; 290,000 compounds, 9.2% hits; inhibition, % at 38.7 µM; in the data active = inhibition mostly above about 28%, no sharp cut-off; inactive = mostly below about 43%
LmPK inh: LmPK (Leishmania mexicana) enzyme inhibition; Q27686; purified LmPK, Kinase-Glo ATP luminescence, 1 h; Potency, µM (doses to about 57.5 µM), actives largely listed as inhibitors; 290,000 compounds, 0.37% hits; AID 1721
Target sequence (Q27686 whole entry, looked up): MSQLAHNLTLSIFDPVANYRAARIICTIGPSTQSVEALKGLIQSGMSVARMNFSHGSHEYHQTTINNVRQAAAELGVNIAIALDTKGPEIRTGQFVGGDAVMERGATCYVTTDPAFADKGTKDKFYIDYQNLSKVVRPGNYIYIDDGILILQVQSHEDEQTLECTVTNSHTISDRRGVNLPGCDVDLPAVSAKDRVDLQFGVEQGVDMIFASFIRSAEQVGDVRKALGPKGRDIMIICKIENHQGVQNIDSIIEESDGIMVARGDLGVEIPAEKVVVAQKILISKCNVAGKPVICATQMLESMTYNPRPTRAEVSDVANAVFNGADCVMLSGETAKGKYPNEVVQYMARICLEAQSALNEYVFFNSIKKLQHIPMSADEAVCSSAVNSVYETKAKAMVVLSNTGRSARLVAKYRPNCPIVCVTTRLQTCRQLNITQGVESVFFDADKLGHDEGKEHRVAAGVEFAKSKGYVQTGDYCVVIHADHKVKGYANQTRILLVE
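In 50 mM imidazole pH 7.2 with 7 mM MgCl2, LmPK (0.1 nM) turned over PEP (0.5 mM) and ADP (0.1 mM) for 1 h at room temperature. Luciferase read-out of ATP.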
FBPA Giardia inh: Giardia lamblia aldolase inhibition. 290,000 compounds, 0.71% hits. AID 2451. Potency, µM (top dose mostly 59.6 µM), hits mostly inhibitors. purified Giardia FBPA. A8B2U2; also: nearly all actives have a fitted effect of over 55% in size
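Giardia FBPA (40 nM reagent) was preincubated 10 min at RT with compound (up to 57.5 uM final), then substrate plus GAPDH/TPI/NAD/arsenate coupling system with diaphorase/resazurin was added; resorufin fluorescence (525/598 nm) was read after 20 min.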
Hits are given with their value; - = inactive; ? = inconclusive; . = no result shown; [ ] = remark or other dose. Unless noted, calls follow the shape of the dose curve; as a rule, active = well fitted curve in the direction sought with a large enough effect; inconclusive = small, poorly fitted or top-dose-only effect, or another doubt; inactive = no such curve, though single readings can be large; an effect the other way counts as inactive or inconclusive.

SMILES	RE007 growth inh	CHX counter	TbPYK inhibitor	Shiga inhibitor	LmPK inh	FBPA Giardia inh
O=C(NCCCCc1ccccc1)c1cccc(NC(=O)c2ccccc2)c1	-	.	-	.	.	.
COc1ccc(C(=O)N=c2sc3ccccc3n2C)cc1	-	53	-	107	-	-
Cc1ccc(S(=O)(=O)NCC(c2ccc(N(C)C)cc2)N2CCCC2)cc1 (stereo not drawn)	.	.	-	.	.	.
O=C(Nc1ccc(Cl)cc1)Nc1cccc2nsnc12	-	64	-	114	-	-
CCc1ccc(NC(=O)CC2C(=O)N(c3cccc(C)c3)C(=O)N2Cc2ccco2)cc1 (stereo not drawn)	.	.	-	.	.	.
C/C(=N\NC(=S)Nc1ccccc1C)C1Cc2ccccc2C(=O)O1 (stereo not drawn)	-	40.5	-	-	-	-
Cc1ccc(Cn2c(SCC(=O)NCc3ccccc3)nc3ccsc3c2=O)cc1	.	.	-	.	.	.
COc1ccc(-c2nc3scc(CCNC(=O)c4cc(OC)cc(OC)c4)n3n2)cc1	.	.	-	.	.	.
Cc1ccc(N=C2NC(=O)/C(=C/c3cccnc3)S2)cc1C	-	-	-	-	-	-
CC(=O)Nc1nc(CCl)cs1	-	-	-	-	-	-
COC[C@@H](c1ccc(C(F)(F)F)cc1)N1CCN(C2(C)CCN(C(=O)c3c(C)ncnc3C)CC2)C[C@@H]1C	.	.	-	.	.	.
COc1cccc(CNC(=O)[C@@H]2CCCN2C(=O)[C@H]2CCCCN2C(=O)c2cccc(OC)c2)c1	-	.	-	.	.	.
O=S(=O)(c1ccc2c(c1)OCCO2)N1CCN(S(=O)(=O)c2cccc[n+]2[O-])CC1	.	-	.	-	.	.
O=C(O)/C=C\c1ccc(O)c(O)c1	.	.	.	.	.	-
O=C(CSc1ccccn1)Nc1ccc2c(c1)OCCO2	-	54	-	89	-	-
Fc1ccccc1CSc1nc2ncccc2[nH]1	-	45	-	63	-	-
CCC(CC)C(=O)Nc1ccc2nc(SCC(=O)N3CCCC3)sc2c1	.	.	-	.	.	.
Cc1csc(C(=O)NN)c1N(C)C	-	32	-	74	-	-
COc1ccc(Nc2cc(C)c3cc(NC(=O)c4ccccc4Cl)ccc3n2)cc1	.	.	-	.	.	.
CC(=O)Nc1ccc(C(=O)OCc2ccccc2Br)cc1	-	27.1	-	58.5	-	-
CC(=O)N1CCCc2cc(S(=O)(=O)N3CCC(C(=O)Nc4cccc(Cl)c4C)CC3)ccc21	.	.	-	.	.	.
Cc1ccc2nc(-c3cccc(S(=O)(=O)N4CC(C)OC(C)C4)c3)cn2c1 (stereo not drawn)	-	17	-	-	-	-
O=C(NCCCC(=O)N1CCCCC1)c1ccc(Cl)cc1	-	-	-	-	-	.
O=C(Nc1ccc(OCC(F)(F)C(F)F)c(C(F)(F)F)c1)c1ccccc1O	-	21	-	52	-	-
CC(C)OC(=O)c1cccc(-c2ccc(C=O)o2)c1	-	76.7	-	80.3	-	-
SMILES	RE007 growth inh	CHX counter	TbPYK inhibitor	Shiga inhibitor	LmPK inh	FBPA Giardia inh
N#Cc1c(N)nc(N)nc1Nc1ccc(Br)cc1	-	41	-	90	-	-
CC1CN/C(=C\C(=O)c2ccccc2)C(=O)N1 (stereo not drawn)	-	44	-	-	-	.
CCCCn1c(C)cc2c(c1=O)C1O[C@](c3ccsc3)(Cc3ccccc31)O2	.	-	.	-	-[11.5 µM]	-[12.9 µM]
Cc1ccc(-c2csc(NC(=O)c3cccc(C)c3)c2C(=O)O)cc1	-	.	-	.	.	.
Cc1ccc(Cc2cnc(NC(=O)C3CCCO3)s2)cc1 (stereo not drawn)	?	34.4	-	137.6	-	-
COc1ccc2sc(N(Cc3cccnc3)C(=O)C3CCCCC3)nc2c1	.	.	-[15.4 µM]	.	.	.
CCc1ccc(CCC(=O)Nc2ccccc2C(=O)O)o1	-	40	-	75	-	-
O=C(c1coc2ccc(O)cc12)C1CC1	-	24.6	-	58.2	-	-
O=C(/C=C/c1ccccc1)N1CCN(c2ccccn2)CC1	-	-	-	-	-	-
Clc1ccc2nc(CN3CCCc4ccccc43)cn2c1	-	23	-	56	-	?
Clc1nc2c(ccc3ccccc32)[nH]1	-	41	-	71	-	-
Cn1c(SCc2ccccc2Cl)nc2c([nH]c3ccccc32)c1=O	.	.	-	.	.	.
CCOC(=O)C(=O)Nc1nc(-c2ccc3c(c2)CCN3C(=O)C2CC2)c(C)s1	-	20	-	-	-	?
CC(C)(C)c1nnc(NC(=S)Nc2ccccc2)s1	-	37	-	115	-	-
Cc1cccc(-c2nc(Cn3c(=O)cc(-c4ccccc4)c4c(C)nn(C)c43)c(C)o2)c1	.	.	-	.	.	.
NC(=O)N/N=C/c1cn(-c2ccccc2)nc1-c1ccccc1	-	31	-	60	-	-
CN(C(=O)CSc1cn(CC(=O)N2CCCC2)c2ccccc12)c1ccccc1	.	.	-	.	.	.
CCOc1ccccc1CNC(=O)c1[nH]c2ccccc2c1Sc1ccccc1	.	.	-	.	.	.
Cc1nn(Cc2ccccc2)c(C)c1/C=N/NC(=O)c1ccncc1	-	-	-	-	-	-
Cn1c(=O)oc2cc(S(=O)(=O)N3CCC(C(=O)N4CCN(c5ccc(Cl)cc5)CC4)CC3)ccc21	.	.	-	.	.	.
COc1ccc(-c2csc(Nc3cc(C)ccn3)n2)cc1C	-	62	-	120	-	-
CC(=NNC(=S)Nc1ccccc1Cl)c1ccccn1	?	.	-	.	.	.
COc1ccc(/C=N/NC(=O)c2ccco2)cc1Cn1nc(C)c([N+](=O)[O-])c1C	-	-	-	-	-	-
CC1CCC2(CC1)NC(=O)N(CC(=O)Nc1ccc3c(c1)OCCCO3)C2=O (stereo not drawn)	-	.	-	.	.	.
Cc1ccc(NCC(=O)N=Nc2c(O)[nH]c3ccc([N+](=O)[O-])cc23)cc1	-	43	-	-	-	-
SMILES	RE007 growth inh	CHX counter	TbPYK inhibitor	Shiga inhibitor	LmPK inh	FBPA Giardia inh
Cc1ccc2nc(-c3ccc(NC(=O)COc4ccccc4C(C)(C)C)cc3)sc2c1	.	.	-	.	.	.
C(=C\c1ccccc1)/CSc1ccccn1	-	72.7	-	92.6	-	-
O=[N+]([O-])c1ccccc1/C=N\N1CCN(Cc2ccccc2Cl)CC1	-	16	-	-	-	-
C#CCSC1=C(C#N)C(c2cccs2)C(C(=O)OCC)=C(C)N1 (stereo not drawn)	-	24.4	-	-	-	-
c1ccc2c(c1)OCCc1c-2[nH]c2ccccc12	-	13.7	-	-	-	-
COc1ccc2cc3cc(C(=O)NC4CC4)sc3nc2c1	-	48	-	57	-	-
O=C(Nc1cnn(Cc2ccc(F)cc2)c1)c1noc2c1CCCC2	-	45	-	152	-	?
C/C(CC(=O)Nc1ccccc1C)=N\NC(=O)Cc1csc(N)n1	-	41	-	62	-	-
CCn1c(SCC(=O)c2ccccc2)nnc1-c1cnccn1	-	52	-	107	-	?
O=C(COc1ccccc1)Nc1cccc2nsnc12	-	66	-	-	-	-
O=C1c2ccccc2C(=O)N1OCc1c(F)cccc1Cl	-	22	-	-	-	-

Bioassay records (PubChem BioAssay)
